PubChem BioAssay AID588849 (Broad Institute, 2011)
Potency and affinity values are given separately.

Biological target: CAAX prenyl protease 2 (Homo sapiens) (UniProt Q9Y256)
Assay: inhibition of Ras-converting CAAX protease Rce1 – biochemical, yeast membranes, quenched-peptide fluorescence, cherry-pick, dose response (AID 588849)
Conditions: yeast membrane fractions expressing human Rce1, quenched-peptide fluorescence, 4 h; series mostly up to 10 µM; activity change, negative = inhibition: at the top concentration; call rule not given here

Sequence of CAAX prenyl protease 2 (Homo sapiens) (Q9Y256 whole entry, looked up): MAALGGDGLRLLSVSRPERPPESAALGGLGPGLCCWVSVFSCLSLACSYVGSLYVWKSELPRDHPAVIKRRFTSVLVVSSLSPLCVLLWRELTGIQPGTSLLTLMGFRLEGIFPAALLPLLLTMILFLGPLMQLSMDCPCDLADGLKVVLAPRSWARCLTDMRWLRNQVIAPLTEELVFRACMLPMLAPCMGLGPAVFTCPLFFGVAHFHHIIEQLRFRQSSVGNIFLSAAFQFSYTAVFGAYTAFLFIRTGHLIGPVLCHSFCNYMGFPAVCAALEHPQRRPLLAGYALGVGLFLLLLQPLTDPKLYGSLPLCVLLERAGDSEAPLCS

Activity change, negative = inhibition, inactive:
O=C(CN(C1CCCCC1)C1CCCCC1)N1CCc2ccccc2C1 -4.14%, Cc1ccc(S(=O)(=O)c2cn(C)c3cc(N4CCOCC4)c(F)cc3c2=O)cc1 -6.82%, CCn1cc(/C=C(\NC(=O)c2ccccc2Cl)C(=O)N2CCOCC2)c2ccccc21 -3.13%, COC(=O)/C=c1\[nH]c2nnc(C)n2c1=O -12.8%, CC(C)c1c(C(=O)N/N=C/c2c[nH]c3ccccc23)nnn1-c1nonc1N -12.2%, CC(C)CNC(=O)COc1cccc(C(=O)NCc2ccccc2)c1 10.1%, CCn1c(COc2cccc(C)c2)nnc1SCC(=O)NC1CCCC1 -5.79%, Cc1ccc(SCc2c(C(=O)N/N=C/c3ccccc3)nnn2-c2nonc2N)cc1 -19.6%, COCc1c(Br)c(C)[nH]c(=O)c1C#N -4.46%, c1ccc(Nc2cccc(Nc3ccccc3)n2)cc1 46.8%, Cc1ccc(C(=O)c2c3ccc(C(F)(F)F)cc3[n+]([O-])n2CCCC(N)=O)cc1 9.34%, CCN1CCN(CC(O)COc2ccc3c(C)cc(=O)oc3c2)CC1 (stereo not drawn) 0.145%, CC(=O)C(C)Oc1ccc2c3c(c(=O)oc2c1)CCCC3 (stereo not drawn) 0.274%, Cc1ccc(-c2c(C(=O)N/N=C/c3cccc(Cl)c3)nnn2-c2nonc2N)cc1 4.75%, Cc1cccc2sc(N(CCN(C)C)C(=O)c3ccc4ccccc4c3)nc12 -27%, Cc1c(Cl)c([N+](=O)[O-])nn1CC(=O)N1CCCc2ccccc21 -13.2%, CC(C)CNC(=O)Nc1ccc(F)c(Cl)c1 0.189%, O=C(O)CCc1nc2cc(C(F)(F)F)ccc2n(Cc2ccccc2)c1=O -9.89%
